The text below walks through data of PMC5540273 (PLoS ONE, 2017).

Molecules are shown by their SMILES.

Test systems include ERN1; FER; FES; FGFR1; FGFR2; FGFR3; FGFR4; FGR; FLT1; FLT3-autoinhibited; FLT3; FLT4; FRK.
Holding throughout (details): concentration: 1 μM,replicates: in singlicate; n = 1
Another assay concerns T1, ERK1.
T1 construct: gene MAPK3

For a further assay, the system named is T2, ERK2.
T2 construct: gene MAPK1

The subject of another assay is T3, ERK3.
T3 construct: gene MAPK6

Another assay deals with T4, ERK4.
T4 construct: gene MAPK4

The subject of a further assay is T5, ERK5.
T5 construct: gene MAPK7

Another assay relates to T6, ERK8.
T6 construct: gene MAPK15

In a further assay the test system is T7, FAK.
T7 construct: gene PTK2
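Further: KINOMEscan kinase panel screen.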

In the case of `CCn1c(-c2nonc2N)nc2cncc(CNC3CCNCC3)c21.Cl` [SB-747651], the “%Inh” value with ERK1 was found to be 0%; in the assay on ERK2 it was 0%; in the assay with ERK3 it was 6%; with ERK4 it was 0%; in the assay on ERK5 it was 0%; in the assay with ERK8 it was 16%. For the same compound, the “%Inh” value in the assay on ERN1 is listed as 2%; with FAK, 0%; in the assay with FER, 2%; with FES, 0%; in the assay with FGFR1 it was 0%; with FGFR2 it was 0%. Besides, the “%Inh” value in the assay with FGFR3 amounted to 5%; in the assay with FGFR4 it was 6%; in the assay on FGR, 1%; in the assay on FLT1, 8%; with FLT3-autoinhibited, 3%; with FLT3 it was 0%. In addition, the “%Inh” value in the assay on FLT4 is on record as 10%; with FRK, 0%.

Turning to `O=C(Nc1cccc(Oc2ccc3nccn3n2)c1)Nc1cccc(C(F)(F)F)c1`, the “%Inh” value came out at 0% in the assay on ERK1; 0% with ERK2; 0% in the assay with ERK3; 1% in the assay with ERK4; 2% in the assay on ERK5; 18% with ERK8. Also, the “%Inh” value in the assay with ERN1 is on record as 6%; with FAK, 2%; in the assay with FER it was 0%; with FES, 2%; with FGFR1, 29%; in the assay on FGFR2, 4%. The “%Inh” value is 0% in the assay on FGFR3; 0% in the assay with FGFR4; 18% in the assay with FGR; 93.2% in the assay on FLT1; 0% in the assay on FLT3-autoinhibited; 59% with FLT3. Besides, the “%Inh” value amounted to 99% with FLT4 and 77% with FRK.

As to `O=C(Nc1ccccc1)c1cccc(Oc2ccc3nccn3n2)c1`, the “%Inh” value with ERK1 is on record as 0%; with ERK2, 0%; in the assay on ERK3, 0%; in the assay with ERK4 it was 77%; in the assay with ERK5, 0%; with ERK8 it was 0%. Besides, the “%Inh” value in the assay on ERN1 is 22%; in the assay on FAK, 0%; with FER it was 2%; in the assay on FES, 6%; with FGFR1, 41%; in the assay on FGFR2 it was 19%. Besides, the “%Inh” value is listed as 20% in the assay with FGFR3; 0% in the assay with FGFR4; 10% in the assay with FGR; 79% in the assay with FLT1; 16% in the assay on FLT3-autoinhibited; 0% in the assay on FLT3. Besides, the “%Inh” value was found to be 5% in the assay with FLT4 and 0% with FRK.

As for `Cc1cccc(-c2nc(Nc3ccncc3)c3sccc3n2)n1` [GW869641], the “%Inh” value was found to be 5% with ERK1; 18% with ERK2; 3% with ERK3; 26% in the assay on ERK4; 0% in the assay on ERK5; 2% in the assay on ERK8. Besides, the “%Inh” value with ERN1 was 32%; in the assay with FAK it was 2%; with FER, 9%; with FES, 7%; with FGFR1 it was 16%; in the assay with FGFR2 it was 0%. Besides, the “%Inh” value was 7% in the assay on FGFR3; 8% in the assay on FGFR4; 11% with FGR; 26% in the assay on FLT1; 14% with FLT3-autoinhibited; 41% in the assay with FLT3. The figures for the “%Inh” value with FLT4 and in the assay with FRK were 15% and 1%, respectively.

As to `O=C(Nc1n[nH]c2cc(-c3ccco3)ccc12)C1CC1` [SB-737447], the “%Inh” value was 0% in the assay on ERK1; 0% in the assay on ERK2; 0% with ERK3; 3% in the assay with ERK4; 0% in the assay on ERK5; 72% with ERK8. Also, the “%Inh” value with ERN1 amounted to 9%; with FAK, 3%; in the assay on FER, 0%; in the assay on FES, 1%; in the assay on FGFR1 it was 14%; with FGFR2, 0%. In addition, the “%Inh” value in the assay with FGFR3 is 6%; with FGFR4, 0%; with FGR, 0%; in the assay with FLT1, 0%; in the assay on FLT3-autoinhibited it was 4%; in the assay on FLT3, 59%. Further, the “%Inh” value in the assay on FLT4 and in the assay on FRK was 0% in each case.

For `CN(c1ccccc1CNc1nc(Nc2ccc3c(c2)CC(=O)N3)ncc1C(F)(F)F)S(C)(=O)=O`, the “%Inh” value is listed as 68% in the assay with ERK1; 82% with ERK2; 0% in the assay with ERK3; 5% in the assay on ERK4; 24% in the assay with ERK5; 95.8% in the assay with ERK8. The “%Inh” value is 0% in the assay on ERN1; 82% in the assay on FER; 70% with FES; 68% in the assay with FGFR1; 64% in the assay with FGFR2; 47% in the assay on FGFR3. The “%Inh” value in the assay with FGFR4 amounted to 11%; in the assay with FGR, 37%; in the assay with FLT1, 53%; in the assay on FLT3-autoinhibited it was 19%; in the assay on FLT3 it was 99.5%; in the assay with FLT4 it was 85%. The “%Inh” value in the assay with FRK was determined as 54%.

`OCCn1cc(-c2cnc3nnn(Cc4ccc5ncccc5c4)c3n2)cn1`: the “%Inh” value came to 0% in the assay with ERK1; 0% in the assay on ERK2; 0% in the assay on ERK3; 18% in the assay on ERK4; 3% in the assay with ERK5; 9% with ERK8. In addition, the “%Inh” value in the assay with ERN1, in the assay on FAK, in the assay with FER, in the assay on FES, in the assay with FGFR1 and with FGFR2 was 0% throughout. Besides, the “%Inh” value came out at 0% in the assay with FGFR3; 0% in the assay on FGFR4; 5% in the assay on FGR; 0% in the assay with FLT1; 0% in the assay with FLT3-autoinhibited; 0% in the assay with FLT3. The “%Inh” value in the assay with FLT4 and in the assay on FRK was 0% each time.

For `Cl.Cl.NC[C@H](CC1CCCCC1)NC(=O)c1ccc(-c2ccnc3[nH]ccc23)s1` [GSK1581428], the “%Inh” value in the assay on ERK1 was found to be 18%; in the assay on ERK2 it was 31%; in the assay with ERK3, 0%; in the assay on ERK4, 0%; with ERK5 it was 0%; in the assay with ERK8, 78%. Also, the “%Inh” value in the assay with ERN1 came to 6%; in the assay with FAK it was 48%; in the assay on FER, 14%; in the assay on FES, 5%; in the assay on FGFR1, 26%; in the assay with FGFR2, 0%. Moreover, the “%Inh” value in the assay with FGFR3 is 6%; with FGFR4, 0%; in the assay on FGR, 25%; in the assay with FLT1, 42%; in the assay on FLT3-autoinhibited, 26%; with FLT3, 91.9%. The “%Inh” value in the assay on FLT4 was 13%; with FRK, 10%.

Regarding `CN1CCN(CCCNc2nccc(-c3c(-c4ccc(F)cc4)nn4cc(C(N)=O)ccc34)n2)CC1` [GW622475], the “%Inh” value amounted to 0% with ERK1; 2% in the assay on ERK2; 5% in the assay with ERK3; 36% in the assay with ERK4; 0% with ERK5; 0% in the assay on ERK8. Moreover, the “%Inh” value in the assay with ERN1 was 35%; in the assay on FAK, 0%; with FER, 26%; in the assay on FES, 0%; with FGFR1, 28%; with FGFR2 it was 0%. For the same compound, the “%Inh” value in the assay with FGFR3 came out at 8%; with FGFR4, 0%; in the assay with FGR, 0%; in the assay with FLT1 it was 54%; in the assay on FLT3-autoinhibited it was 1%; in the assay with FLT3, 10%. Moreover, the figures for the “%Inh” value with FLT4 and in the assay on FRK were 28% and 0%, respectively.

As to `Cn1ccc2ncnc(Oc3ccc(NC(=O)Nc4cc(C(C)(C)C)on4)c(Cl)c3)c21`, the “%Inh” value with ERK1 was found to be 9%; in the assay with ERK2, 5%; in the assay on ERK3 it was 8%; with ERK4, 9%; in the assay with ERK5 it was 6%; in the assay with ERK8 it was 65%. Further, the “%Inh” value in the assay on ERN1 was found to be 49%; in the assay with FAK, 0%; in the assay on FER it was 0%; with FES it was 25%; in the assay with FGFR2 it was 72%; in the assay with FGFR3 it was 23%. The “%Inh” value in the assay on FGFR4 is recorded as 73%; in the assay with FGR, 32%; with FLT1 it was 97.6%; with FLT3-autoinhibited it was 15%; with FLT3, 99.9%; with FLT4, 99.8%. The “%Inh” value with FRK is given as 96.3%.

On to `N#Cc1cccc(C(=O)NC2CCN(c3ccnc(Nc4ccc(F)cc4)n3)C2)c1` (centres unmarked) [GSK1379708], for which the “%Inh” value stood at 0% in the assay with ERK1; 10% with ERK2; 9% in the assay on ERK3; 0% in the assay on ERK4; 0% in the assay on ERK5; 0% in the assay on ERK8. The “%Inh” value in the assay with ERN1 came out at 0%; with FAK it was 0%; with FER, 30%; with FES, 2%; in the assay on FGFR1, 7%; in the assay with FGFR2, 0%. Also, the “%Inh” value with FGFR3 worked out at 0%; in the assay on FGFR4, 1%; in the assay with FGR, 18%; with FLT1, 20%; with FLT3-autoinhibited, 0%; in the assay on FLT3 it was 0%. The “%Inh” value in the assay with FLT4 was 20%; in the assay on FRK, 6%.

With `Cn1ccc2ncnc(Oc3ccc(NC(=O)Nc4cncc(C(F)(F)F)c4)c(Cl)c3)c21`, the “%Inh” value in the assay with ERK1, in the assay with ERK2, in the assay with ERK3, in the assay on ERK4, in the assay with ERK5 and in the assay on ERK8 was 0% throughout. Also, the “%Inh” value in the assay on ERN1, in the assay on FAK, in the assay on FER, in the assay on FES, in the assay with FGFR2 and in the assay with FGFR3 was 0% in each case. The “%Inh” value in the assay on FGFR4 was 0%; in the assay with FGR, 0%; in the assay with FLT1, 94.5%; in the assay on FLT3-autoinhibited, 0%; with FLT3 it was 95.7%; with FLT4 it was 99.7%. Moreover, the “%Inh” value in the assay with FRK amounted to 72%.

In the case of `C[C@@H]1CCN(C(=O)N2CCCC2)C[C@@H]1N(C)c1ncnc2[nH]ccc12`, the “%Inh” value in the assay on ERK1 worked out at 0%; in the assay with ERK2, 14%; with ERK3, 0%; with ERK4, 10%; in the assay with ERK5 it was 0%; in the assay with ERK8, 34%. For the same compound, the “%Inh” value in the assay on ERN1 amounted to 3%; in the assay on FAK it was 97.3%; with FER, 36%; with FES, 34%; in the assay with FGFR1, 13%; in the assay with FGFR2 it was 9%. For the same compound, the “%Inh” value in the assay with FGFR3 came to 20%; in the assay with FGFR4 it was 3%; in the assay on FGR it was 29%; in the assay with FLT1 it was 21%; in the assay with FLT3-autoinhibited it was 18%; in the assay with FLT3, 38%. The entries for the “%Inh” value in the assay with FLT4 and in the assay with FRK were 6% and 0%, respectively.
